These results are taken from PubChem BioAssay AID1028 (SRMLSC, 2008).

Structures are written as SMILES. Results with a measured potency or affinity are listed apart. Active and inactive are the calls of the source.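 The calls were made as follows: active = enzyme inhibitor confirmed by dose series, half-maximal inhibitory concentration at most 40 µM; inactive = the rest.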

The assay deals with diphosphomevalonate decarboxylase (Streptococcus pneumoniae D39) (UniProt Q9FD53). Description: S. pneumoniae DPM-DC inhibition retest, confirmation, biochemical, cuvette format, coupled NADH fluorescence (AID 1028). To be noted: purified DPM-DC, rate, at 50 µM, stronger effect = higher value.
`COc1ccc2oc(-c3cc(C)ccc3C)nc2c1`: the inhibition is 2.66% (inactive).

Turning to `O=C(c1ccccc1-n1sc2ccccc2c1=O)N1CCCCC1`, the inhibition is 16.1% (inactive).

For the compound `Cc1ccc(C)c(-c2nc3ccc(N)cc3o2)c1`, the inhibition was 13% (inactive).

Regarding `Cc1ccc(C)c(-c2nc3cc(N)ccc3o2)c1`, the inhibition was 0.87% (inactive).

As for `CN(C)C(=O)c1ccccc1-n1sc2ccccc2c1=O`, the inhibition is 16.7% (inactive).

As to `Clc1cccc(-c2nc3ccccc3o2)c1`, the inhibition was 1.68% (inactive).

Consider `COc1ccc(OC)c(-c2nc3cc(N)ccc3o2)c1`, for which the inhibition is 10.3% (inactive).

On to `COc1ccccc1-c1nc2cc(N)ccc2o1`, for which the inhibition is 14.5% (inactive).

Consider `Nc1ccc2oc(-c3ccc(Cl)cc3)nc2c1`, for which the inhibition was 12.8% (inactive).

`COc1ccc2nc(-c3ccccc3C)oc2c1`: the inhibition was 4.59% (inactive).

Take `Cc1ccc(C)c(-c2nc3c(N)cccc3o2)c1`: the inhibition is 6.19% (inactive).

For the compound `O=C(c1ccccc1-n1sc2ccccc2c1=O)N1CCOCC1`, the inhibition is 13.7% (inactive).

`COc1ccc2nc(-c3ccc(C)cc3)oc2c1`: the inhibition was 5.23% (inactive).

Turning to `Cc1ccc(-c2nc3cc(N)ccc3o2)cc1F`, the inhibition is 16% (inactive).

As for `COc1ccc2oc(-c3cccc(N)c3)nc2c1`, the inhibition was -0.79% (inactive).

Turning to `COc1ccc2nc(-c3ccc(F)cc3)oc2c1`, the inhibition is 4.34% (inactive).

For `COc1ccc2oc(-c3ccc(F)cc3)nc2c1`, the inhibition is 1.68% (inactive).

With `COc1ccc2nc(-c3ccncc3)oc2c1`, the inhibition was 4.83% (inactive).

Take `COc1ccc(-c2nc3cc(N)ccc3o2)cc1`: the inhibition was 13.2% (inactive).

In the case of `Cc1ccccc1-c1nc2cc(N)ccc2o1`, the inhibition was 6.79% (inactive).

With `COc1ccc2oc(-c3cccc([N+](=O)[O-])c3)nc2c1`, the inhibition was 7.59% (inactive).

As for `COc1ccc2oc(-c3ccncc3)nc2c1`, the inhibition is -0.2% (inactive).

For the compound `COc1ccc(-c2nc3ccccc3o2)cc1`, the inhibition was 6.86% (inactive).

As for `COc1ccc(OC)c(-c2nc3cc(OC)ccc3o2)c1`, the inhibition was 2.12% (inactive).
